Compound activity deposited in PubChem by National Center for Advancing Translational Sciences (NCATS).
HP1b chromo inh – HTS for Inhibitors of HP1-beta Chromodomain Interactions with Methylated Histone Tails; Chromobox protein homolog 1 (Homo sapiens), P83916; AlphaScreen HP1-beta / biotin-H3K9me3 peptide binding; Potency, µM (titrated, usually from 114 µM), inactives show at the highest dose activity change, negative = inhibition, most hits filed as inhibitors; actives 0.56% (n = 390,000); also: nearly all actives have a fitted effect of over 70% in size
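HP1-beta protein (50 nM final) preincubated 30 min at room temperature with biotinylated H3(1-18)K9me3 peptide (50 nM) in PBS pH 7.4, 0.01% Tween-20, then compound added for 30 min. AlphaScreen streptavidin donor/nickel chelate acceptor beads (10 ug/mL final), 30 min dark, luminescence read.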
L3MBTL1 inh – qHTS Assay for the Inhibitors of L3MBTL1 | Lethal(3)malignant brain tumor-like protein 1 (Homo sapiens), Q9Y468 | Potency, µM (top dose mostly 57.1 µM), inactives show at the highest dose activity, negative = inhibition, actives largely listed as inhibitors | AlphaScreen L3MBTL1–H3K9me1 peptide binding | actives 0.66% (n = 230,000); also: % is scaled to controls: 0 for no effect and ±100 for the full control effect; nearly all actives have a fitted effect of over 60% in size
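AlphaScreen assay: L3MBTL1 (50 nM final) was preincubated 30 min at room temperature with biotinylated H3(1-15)K9me1 peptide (75 nM final), then 30 min with library compounds; streptavidin donor and nickel chelate acceptor beads (10 ug/mL final) added, 30 min dark.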
JMJD2A Tudor – qHTS Assay for Inhibitors of JMJD2A-Tudor Domain; AlphaScreen JMJD2A-Tudor / H3K4me3 peptide binding; Potency, µM (titrated, usually from 114 µM), inactives show at the top dose activity change, negative = inhibition, usual class: inhibitors; AID 504339, 2011; actives 4.4% (n = 390,000); also: % is scaled to controls: 0 for no effect and ±100 for the full control effect; nearly all actives have a fitted effect of over 50% in size
BAZ2B inh – qHTS Assay for Inhibitors of BAZ2B; AlphaScreen BAZ2B-H3K14Ac peptide displacement; Bromodomain adjacent to zinc finger domain protein 2B (Homo sapiens), Q9UIF8; actives 4.4% (n = 360,000); Potency, µM (series often up to 114 µM), for inactives: at the top dose activity change, negative = inhibition, usual class: inhibitors; AID 504333, 2011; also: % is scaled to controls: 0 for no effect and ±100 for the full control effect; nearly all actives have a fitted effect of over 60% in size
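In this displacement format the biotinylated H3(5-23) peptide acetylated at Lys14 serves as ligand at 50 nM, with BAZ2B at 50 nM in PBS pH 7.4 containing 0.01% Tween-20. Donor and acceptor beads are 10 ug/mL final.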
G9a inh – qHTS Assay for Inhibitors of Histone Lysine Methyltransferase G9a; Histone-lysine N-methyltransferase EHMT2 (Homo sapiens), Q96KQ7; G9a H3K9 monomethylation, AlphaScreen, 2 h; Potency, µM (top dose mostly 102 µM), without a hit: at the top dose activity, negative = inhibition, hits mostly inhibitors; actives 8.8% (n = 350,000); also: % is scaled to controls: 0 for no effect and ±100 for the full control effect; nearly all actives have a fitted effect of over 75% in size
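Compounds were preincubated with 20 nM G9a for 15 min, after which biotinylated H3K9 peptide (500 nM) and SAM (20 uM) started a 2 h room-temperature reaction. Monomethylated product was quantified by antibody-based AlphaScreen chemiluminescence.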
GLS inh – qHTS for Inhibitors of Glutaminase (GLS); GLS enzymatic activity, qHTS titration; Potency, µM (series often up to 45.5 µM), for the others: at the top dose activity change, negative = inhibition, most hits filed as inhibitors; actives 0.21% (n = 410,000); AID 624170, 2012; also: % is scaled to controls: 0 for no effect and ±100 for the full control effect
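Human kidney-isoform GLS in 45 mM KH2PO4 pH 8.2, 0.02% Tween-20, with compound, started with 1mM L-Glutamine (added stock). Glutamate oxidase/HRP/Amplex red coupled fluorescence read at start and after 30 min at RT.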
Active calls of the source: *; [ ] = dose if it differs, or a comment. Compounds with a hit are over-represented: about 10% of the library has one in this group of screens. Calls follow the shape of the dose curve; as a rule, active = well fitted curve in the direction sought with a large enough effect; inconclusive = small, poorly fitted or top-dose-only effect, or another doubt; inactive = no such curve, though single readings can be large; an effect the other way counts as inactive or inconclusive. Potency is read from the fitted curve at half-maximal effect.

Results for c1ccc(CC2CCN(C3=Nc4cccc5cccc3c45)CC2)cc1 ?
HP1b chromo inh: inconclusive; L3MBTL1 inh: -13%; JMJD2A Tudor: 22µM*; BAZ2B inh: 50µM*; G9a inh: inconclusive; GLS inh: -5%

What do the screens show for `COc1ccc(CCNC(=O)c2c[nH]n3c(=O)c(Cc4ccccc4Cl)c(C)nc23)cc1OC`?
HP1b chromo inh: 4%; JMJD2A Tudor: -13%; BAZ2B inh: -1%; G9a inh: -2%[59 µM]; GLS inh: 1%

How did O=C1N=C(c2ccccc2)S/C1=C\c1cccs1 do in these assays?
HP1b chromo inh: -74%; JMJD2A Tudor: 22µM*; BAZ2B inh: inconclusive; G9a inh: 1.4µM*; GLS inh: 24%

How did COC(=O)C(CSCc1ccccc1)NC(=O)CSc1nc(C)cc(=O)[nH]1 (stereo unspecified) do in these assays?
HP1b chromo inh: -2%; JMJD2A Tudor: 50µM*; BAZ2B inh: 3%; G9a inh: 0%; GLS inh: 1%

How did CC(=O)c1ccc2noc(-c3ccc(Cl)cc3)c2c1 do in these assays?
HP1b chromo inh: 36%; JMJD2A Tudor: -14%; BAZ2B inh: -13%; G9a inh: inconclusive; GLS inh: 8%

Results for COc1ccc(CCNC(=O)CSc2ccccn2)cc1OC ?
HP1b chromo inh: 9%; JMJD2A Tudor: -10%; BAZ2B inh: inconclusive; G9a inh: 11µM*; GLS inh: 12%

Results for CC/C(=N/Nc1cccc(C)c1)c1cnnc(SC)n1 ?
HP1b chromo inh: 17%; L3MBTL1 inh: -9%; JMJD2A Tudor: 56µM*; BAZ2B inh: -35%; G9a inh: 7.1µM*; GLS inh: 0%

How did O=C(CC1C(=O)NCCN1Cc1cccc(C(F)(F)F)c1)NCCCOc1cccnc1 (stereo unspecified) do in these assays?
HP1b chromo inh: 57%; JMJD2A Tudor: 2%; BAZ2B inh: -17%; G9a inh: inconclusive; GLS inh: -16%

Results for CCOC(=O)c1c(C)[nH]c(C)c1S(=O)(=O)N(C)CC(=O)Nc1ccc(C)c(N(C)C)c1 ?
HP1b chromo inh: 4%; JMJD2A Tudor: -36%; BAZ2B inh: inconclusive; G9a inh: -4%[59 µM]; GLS inh: 6%

How did c1ccc(Nc2nc(-c3cccs3)cs2)nc1 do in these assays?
HP1b chromo inh: 4%; L3MBTL1 inh: 0%; JMJD2A Tudor: -28%[11.4 µM]; BAZ2B inh: inconclusive; G9a inh: inconclusive; GLS inh: -19%

What do the screens show for `Cc1c(C)n(Cc2ccc(F)cc2)c2ccc(C(=O)N3CCN(c4ccccn4)CC3)cc12`?
HP1b chromo inh: -21%[57 µM]; JMJD2A Tudor: inconclusive; BAZ2B inh: inconclusive; G9a inh: 32µM*; GLS inh: 2%

Results for NC(=O)c1ccc(NC(=O)C2CCN(S(=O)(=O)Cc3ccccc3)CC2)cc1 ?
HP1b chromo inh: 20%; JMJD2A Tudor: -4%; BAZ2B inh: 0%; G9a inh: inconclusive; GLS inh: 0%

What do the screens show for `CCCn1c(SCC(=O)NCc2ccc(F)cc2)n[nH]c1=O`?
HP1b chromo inh: -14%; L3MBTL1 inh: 3%; JMJD2A Tudor: 45µM*; BAZ2B inh: -13%; G9a inh: 2%; GLS inh: 2%

Results for O=[N+]([O-])c1ccc(N/N=C/c2ccccc2O)cc1 ?
HP1b chromo inh: 12%; JMJD2A Tudor: -7%; BAZ2B inh: -3%; G9a inh: 21%; GLS inh: 16%

Results for COc1ccccc1NC(=O)c1c(NCc2ccc(OC)c(OC)c2OC)sc2c1CCCC2 ?
HP1b chromo inh: 11%; JMJD2A Tudor: inconclusive; BAZ2B inh: -26%; G9a inh: inconclusive; GLS inh: -3%

Results for N#CC1=C(N)C(C#N)(C#N)C(c2ccc[nH]2)C2CCCC=C12 (stereo unspecified) ?
HP1b chromo inh: 7%; L3MBTL1 inh: -8%; JMJD2A Tudor: -31%; BAZ2B inh: -14%; G9a inh: 35µM*; GLS inh: 11%

Results for CC(=O)Nc1ccc(S(=O)(=O)NC2=NCN(C(C)C)CN2)cc1 ?
HP1b chromo inh: 11%; JMJD2A Tudor: 6%; BAZ2B inh: -14%; G9a inh: -11%[59 µM]; GLS inh: 10%

How did Cc1cc(=O)oc2cc(NC(=O)Cc3ccccc3)ccc12 do in these assays?
HP1b chromo inh: 14%; JMJD2A Tudor: -25%; BAZ2B inh: -25%; G9a inh: 0%; GLS inh: 4%

What do the screens show for `Cc1onc(-c2c(Cl)cccc2Cl)c1NC(=O)NNc1ccccc1`?
HP1b chromo inh: 63%; L3MBTL1 inh: 5%; JMJD2A Tudor: -16%; BAZ2B inh: -15%; G9a inh: 40µM*; GLS inh: 0%

What do the screens show for `Cc1ccc(CNC(=O)CN2C(=O)CCn3nc(-c4ccccc4)cc32)cc1`?
HP1b chromo inh: 12%; JMJD2A Tudor: -12%; BAZ2B inh: -1%[57.1 µM]; G9a inh: -6%[59 µM]; GLS inh: 3%

How did Cc1ccc(NC(=O)C2=C(c3ccccc3)S(=O)(=O)CCS2(=O)=O)cc1 do in these assays?
HP1b chromo inh: -22%[57 µM]; L3MBTL1 inh: -11%; JMJD2A Tudor: inconclusive; BAZ2B inh: -2%; G9a inh: 40µM*; GLS inh: 0%

Results for COc1ccc(CCNC(=O)CSC(=O)c2ccccc2)cc1OC ?
HP1b chromo inh: -22%; L3MBTL1 inh: 6%; JMJD2A Tudor: -13%; BAZ2B inh: -15%; G9a inh: 18µM*; GLS inh: 7%

How did O=S(=O)(Nc1ccc(O)c(NS(=O)(=O)c2ccccc2)c1)c1ccccc1 do in these assays?
HP1b chromo inh: -30%; JMJD2A Tudor: 63µM*; BAZ2B inh: inconclusive; G9a inh: 0.32µM*; GLS inh: -18%
